Assay results: publication PMC4552634, “A New Set of Chemical Starting Points with Plasmodium falciparum Transmission-Blocking Potential for Antimalarial Drug Discovery” (PLoS ONE, 2015)
The campaign covered roughly 13,000 compounds. About 3,200 (25%) showed an effect of 50% or more. The list shows a part of the results.

The molecules below were run on P. falciparum stage V gametocytes. Conditions: 48 h, 5 µM; inhibitor.
Design: BacTiter-Glo ATP luminescence viability of purified stage V gametocytes in 384-well plates, per cent inhibition versus DMSO

Compound | % Inhibition [%]
O=C(NCCN1CCCCC1)c1cc2cc(-c3ccccc3)ccc2n1S(=O)(=O)c1ccccc1 [TCMDC-139102] | 37.88
O=C(Cn1cnc2c(nnn2Cc2ccccc2F)c1=O)Nc1ccc2c(c1)OCCO2 [TCMDC-124462] | -30.94
CN(C)CCN(Cc1ccccc1)c1ccc([N+](=O)[O-])cc1C(F)(F)F [TCMDC-135372] | 16.64
CC(N)(Cc1ccc(O)cc1)c1nn[nH]n1 (stereo not shown) [TCMDC-131387] | -7.705
Cc1ccc2nc(C)n(C3CCN(C(=O)Cc4ccccc4C)CC3)c2c1 [TCMDC-124795] | 76.45
Nc1cccc(CNCc2ccc(-c3cccc(-c4nc5ccc(C(F)(F)F)cc5[nH]4)c3)cc2)c1 [TCMDC-132929] | -69.76
CCOc1c(CNCCCNc2cc(=O)c3ccccc3[nH]2)cc(I)cc1C(C)(C)C [TCMDC-140132] | -43.73
COC(=O)c1ccc(CCC(C)NCC(O)c2cccc(C(F)(F)F)c2)cc1 (stereo not drawn) [TCMDC-131440] | 17.3
Cc1[nH]c(C)c(-c2ccc(Oc3ccc(Cl)cc3)cc2)c(=O)c1Br [TCMDC-137420] | 17.1
CCN1CCN(c2cc(C)c3cc(NC(=O)c4ccc(OC)c(OC)c4)ccc3n2)CC1 [TCMDC-123598] | 74.46
Cc1cccc(C)c1C1CCN(C2CCC(NC(=O)/C=C/c3ccccc3)CC2)CC1 (stereo not drawn) [TCMDC-132879] | -22.62
COc1ccccc1C1CCN(C2CCC(NC(=O)/C=C/c3ccc(C(F)(F)F)cc3)CC2)CC1 (stereo not shown) [TCMDC-133487] | 28.53
CCCCCCCCS(=O)(=O)NCCCC1CCN(CCCCCNC(=O)C=Cc2ccc(Cl)c(Cl)c2)CC1 [TCMDC-139588] | 108.5
Cc1ccc(NC(=O)c2cnc(N3CCN(c4ccncc4)CC3)c(Cl)c2)cc1 [TCMDC-134603] | 7.543
CC(C)c1sc(N2CCN(C)CC2)nc1C(=O)Nc1ccc(F)cc1C(F)(F)F [TCMDC-134300] | 32.87
CCC[C@@H]([C@@H](CC1CCCCC1)C(=O)NC(C(=O)Nc1nccs1)C(CC)c1ccccc1)N(O)C=O (stereo partly drawn) [TCMDC-137999] | -15.87
CCCCCCNC(=O)C1Cc2c([nH]c3cc(Cl)ccc23)C2(CCN(Cc3ccccc3)CC2)N1 (stereo not shown) [TCMDC-141296] | 89.1
Cc1cccc2[nH]c(-c3cccc(-c4ccc(NC(=O)c5ccoc5)cc4)c3)nc12 [TCMDC-136847] | 83.68
O=[N+]([O-])c1cccc(CNCC2CCN(CC3CCCCC3)CC2)c1 [TCMDC-139468] | 9.865
COc1cc2c(cc1OC)C(C)(C)CN1Cc3c(c(CO)c(OC)c(OC)c3OC)CC21 (stereo not drawn) [TCMDC-137250] | -48.53
COc1cccc(NC(=O)c2cc(C(=O)Nc3cccc(OC)c3)cc([N+](=O)[O-])c2)c1 [TCMDC-125177] | 2.834

Compound | % Inhibition [%]
Cc1cc(N2CCN(CC3CCN(C)CC3)CC2)nc(Nc2ccc(Cl)cc2)n1 [TCMDC-137012] | 55.47
N#Cc1ccc(-c2ccc(C(=O)NCCCCN3CCC(c4cc(Br)c5c(c4OCC(N)=O)CCCC5)CC3)cc2)cc1 [TCMDC-135263] | -29.4
COc1cc(Nc2nccc(N3CCC(NC(=O)c4cc5ccccc5s4)C3)n2)cc(OC)c1OC (stereo not shown) [TCMDC-133624] | 0.1379
CC1(C)C(=O)Nc2ccc3c(c21)CC1SC(=O)NN=C31 (stereo not drawn) [TCMDC-131539] | 68.11
CO/C(=C\C=C\c1cc2cc(Cl)c(Cl)cc2[nH]1)C(=O)NCCCN1CCN(c2cccc(Cl)c2)CC1 [TCMDC-139141] | 15.28
O=C(CCNc1ccnc(NCC2CCCCC2)n1)Nc1ccccc1 [TCMDC-134707] | 16.22
C#CCCC(=O)Nc1cccc(-c2cccc(-c3nc4ccc(C(F)(F)F)cc4[nH]3)c2)c1 [TCMDC-136856] | 5.566
O=C(c1ccc(-c2ccc(-c3nc4cc(C(F)(F)F)ccc4[nH]3)s2)cc1)N1CCN(CCc2ccccc2)CC1 [TCMDC-132482] | 3.451
CCCc1cc(C(C)=O)ccc1OCCCON1C(N)=NC(N)=NC1(C)C [TCMDC-131336] | -2.455
O=[N+]([O-])c1cccc(CNC2CCN(Cc3ccc(Cl)c(Cl)c3)CC2)c1 [TCMDC-141200] | 48.14
CN(Cc1cc(C(F)(F)F)cc(C(F)(F)F)c1)C(=O)C(Cc1ccc(F)cc1)C1CCCNC1 (stereo not drawn) [TCMDC-138909] | 92.9
Cc1noc(C)c1CN1CCCN(c2ccc3c(c2)CCN(Cc2ccc(-c4ncc[nH]4)cc2)CC3)CC1 [TCMDC-136548] | -0.683
Cc1ccccc1C1CCN(C2CCC(NC(=O)/C=C/c3c(F)ccc(F)c3F)CC2)CC1 (stereo not drawn) [TCMDC-133512] | -94.66
COc1cccc(C(=O)C2CC2CN(C)CC(O)c2cc(C)c(OC)cc2C)c1 (stereo not shown) [TCMDC-136802] | 18.93
COc1ccc2nccc([C@@H](O)CN3CCC(NCCOc4ccc(F)cc4Cl)CC3)c2c1 [TCMDC-140660] | 20.67
O=C(c1ccc(Cl)cc1)C1CCCN(C2CCN(CCc3ccccc3)CC2)C1 (stereo not shown) [TCMDC-124655] | -36.02
N#Cc1ccc2c(c1)CCN(CCC1CCC(NC(=O)c3cc4cccc([N+](=O)[O-])c4[nH]3)CC1)C2 (stereo not drawn) [TCMDC-139188] | 23.84
O=C(/C=C/c1ccc(Cl)c(Cl)c1)NCCC(CN1CCC(c2c[nH]c3ccccc23)CC1)c1ccccc1 (stereo not shown) [TCMDC-139621] | 20.48
CC(C)N1CCN(C(=O)c2ccc(CN(C)CCCN3CCN(c4cccc(Cl)c4Cl)CC3)s2)CC1 [TCMDC-136526] | 84.79
CCCNC[C@@H](O)[C@H](Cc1ccccc1)NC(=O)c1cc(NCC)cc(N2CCCC2=O)c1 [TCMDC-138890] | 18.6
O=C(C=Cc1ccc(F)cc1)NC1CCC(CCN2CCc3ccc(-c4cnccn4)cc3CC2)CC1 (stereo not shown) [TCMDC-140328] | 0.8671

Compound | % Inhibition [%]
O=C(NCCN1CCOCC1)c1ccc(O)c(-c2cccc(C(F)(F)F)c2)c1 [TCMDC-140162] | 21.52
COc1cc(Nc2nccc(N3CCC(NC(=O)C(C)c4ccc(Cl)cc4)C3)n2)cc(OC)c1OC (stereo not shown) [TCMDC-133623] | 58.38
CN1CCN(CCCN(Cc2csc(-c3ccc(CNCc4ccccc4)cc3)n2)C(=O)Nc2cc(Cl)cc(Cl)c2)CC1 [TCMDC-141795] | 32.67
O=C(Nc1ccc(-c2csc(-c3nc4ccccc4[nH]3)c2)cc1)Nc1ccc(F)c(F)c1F [TCMDC-133221] | 23.86
Cc1[nH]c(C)c(-c2ccc(-c3ccccc3Cl)nc2)c(=O)c1Cl [TCMDC-136303] | 74.15
Cc1cccc(Cl)c1Nc1nnc(-c2cccc(C(=O)NC[C@@H]3CC[C@H]4C[C@@H]3C4(C)C)c2)o1 [TCMDC-135040] | -14.01
CC(C)(CNC(=O)/C=C/c1ccc(C(F)(F)F)cc1)CNc1cc(=O)c2ccccc2[nH]1 [TCMDC-139403] | -57.07
Cc1noc(-c2cccs2)c1C(=O)NC(C)c1cccc2ccccc12 (stereo not drawn) [TCMDC-124788] | -15.69
CS(=O)(=O)c1ccc(CNCc2cccc(-c3cccc(-c4nc5cc(C(F)(F)F)ccc5[nH]4)c3)c2)cc1.O=C(O)C(F)(F)F [TCMDC-132899] | -4.854
O=C(Nc1ccnc2ccccc12)NC1CCN(Cc2ccccc2)CC1 [TCMDC-139643] | -13.5
CN1CCN(CCCN(Cc2cccc(-c3ccc(CNCc4ccc5c(c4)OCO5)cc3)c2)C(=O)Nc2ccccc2)CC1 [TCMDC-140596] | 57.54
NC1CCN(CCc2ccc(NS(=O)(=O)c3cccc4ccccc34)cc2)CC1 [TCMDC-134084] | 55.68
O=C(NCCCCN1CCC(c2ccc3c(c2OCCCO)CCCC3)CC1)c1ccc(-c2ccc(C(F)(F)F)cc2)c(CO)c1 [TCMDC-138741] | 72.16
Nc1c(-c2ccc(C(=O)NCCNCc3ccccc3)cc2)cnn1-c1ccc(C(F)(F)F)cc1 [TCMDC-136660] | 12.46
CCn1c2c(c(=N)c3ccccc31)CCC2 [TCMDC-125756] | -4.824
COc1ccc(CN(C2CC2)C(C)C(=O)c2[nH]c(C)c(C(C)=O)c2C)cc1 (stereo not shown) [TCMDC-125037] | 53.61
CCOc1ccc(Cc2c(C)nc3nc(N)nc(N)c3c2C)cc1 [TCMDC-137655] | 8.912
O=C(/C=C/c1ccccc1Cl)Nc1ccc(Br)c(OCCN2CCN(CCN3CCOCC3)CC2)c1 [TCMDC-140958] | -23.86
O=C(/C=C/c1ccc(Cl)c(Cl)c1)NCCCCCN1CCC(NS(=O)(=O)c2cc(Cl)cc(Cl)c2)CC1 [TCMDC-135905] | 1.117
